# Where “and” joins values, the source holds several entries; their conditions need not be identical. Equal values may be shown once.
# Target: Hexose transporter 1 (Plasmodium falciparum) (UniProt O97467)
# Assay: ST_JUDE_LEISH: Cytotoxicity at 2uM final concentration against transgenic Leishmania Mexicana promastigotes LmPfHT that are glucose transport deficient and complemented with the Plasmodium falciparum hexose transporter. Activity is measured by DNA content using SYBR green in vitro
# Assay type: functional
row,SMILES,inhibition
1,COc1ccc2[nH]cc(C3=CCN(CC4CC4C(=O)c4ccccc4)CC3)c2n1 (stereo not given),14.6%
2,CC[C@H]1CN2CC[C@@H]1C[C@H]2[C@H](O)c1cc(-c2ccc(F)cc2)nc2ccc(O)cc12,0.53%
3,COC(=O)c1ccc(CC(C)NCC(O)c2ccc3ccc4ccccc4c3c2)cc1 (stereo not given),1.22%
4,c1ccc2c(NCCCCCCCCCNc3c4ccccc4nc4ccccc34)c3ccccc3nc2c1,6.11%
5,CC[C@H]1CN2CC[C@@H]1C[C@H]2[C@H](O)c1cc(N2CCC(c3ccccc3)CC2)nc2ccc(OC)cc12,6.56%
6,O=C(COc1ccc(Cl)cc1)N1CCC(CN2CCC(c3c[nH]c4ccccc34)CC2)CC1,-1.7%
7,COc1ccc2nc(-c3ccc(F)cc3)cc([C@@H](O)[C@@H]3C[C@@H]4CCN3CC4C=NO)c2c1 (stereo not given in full),4.75%
8,CS(=O)(=O)Nc1ccc2[nH]cc(C3CC4CCC(C3)N4CC3CCC(NC(=O)/C=C/c4ccc(Cl)c(Cl)c4)CC3)c2c1 (stereo not given),5.37%
9,CC[C@H]1CN2CC[C@H]1C[C@H]2[C@H](O)c1cc(N2CCC3CCCCC3C2)nc2ccc(OC)cc12 (stereo not given in full),4.42%
10,CC1=C(C(=O)NC2CCC(CN3CCC(c4c[nH]c5ccccc45)CC3)CC2)Cc2ccccc21 (stereo not given),2.28% and -2.66%
11,COCCNCc1cccc(-c2ccc(CN(C(=O)NC3CCCCC3)C3CCN(Cc4ccccc4)CC3)cc2)c1,3.57%
12,CCC(C)CN1CCC(N(C)c2cc(NC(=O)c3ccc(F)cc3)ccn2)CC1 (stereo not given),0.64%
13,CC[C@H]1CN2CC[C@H]1C[C@@H]2[C@H](O)c1ccnc2ccc(O)cc12,-0.85%
14,CC[C@H]1CN2CC[C@H]1C[C@H]2[C@H](O)c1ccnc2ccc(OC)cc12,0.87%
15,CCCCCCc1cc(O)c2c3c(c(=O)oc2c1)CCN(C)C3,4.97%
16,CC[C@H]1CN2CC[C@H]1C[C@H]2[C@H](O)c1cc(N2CCCC2)nc2ccc(OC)cc12,-1.79%
17,CC(=O)C1(c2ccccc2)CCN(CCC2(c3ccc(Cl)c(Cl)c3)CN(C(=O)C3CCCC3)CCO2)CC1 (stereo not given),3.1%
18,O=C1Nc2cccc3c2C1(CCCCN1CC=C(c2c[nH]c4ncccc24)CC1)CCC3 (stereo not given),4.08%
19,CC(C)(C)c1cc(/C=C/C(=O)NC2CCC(CN3CCC(c4c[nH]c5ccccc45)CC3)CC2)cc(C(C)(C)C)c1O (stereo not given),0.49% and 5.11%
20,CC(C)CNCc1cccc(-c2ccc(CN(C(=O)Nc3ccccc3)C3CCN(Cc4ccccc4)CC3)cc2)c1,2.2%
21,Cc1ccc(CC(C)NCC(O)c2cccc(Br)c2)cc1 (stereo not given),-0.15%
22,CNCCN(C)C(=O)Oc1c(Cl)c(C)nc(C)c1-c1ccc(Oc2ccc(OC(F)(F)F)cc2)cc1,4.04%
23,CC(=O)C1(c2ccccc2)CCN(CCC2(c3ccc(Cl)c(Cl)c3)CN(C(=O)Nc3cc(F)cc(F)c3)CCO2)CC1 (stereo not given),2.4%
24,O=C(/C=C/c1ccc(Cl)c(Cl)c1)N1CCC(CN2CCC(c3cn(CC(=O)N4CCCCC4)c4ccccc34)CC2)CC1,2.05%
25,Cn1nc(C(F)(F)F)cc1-c1ccc(C(=O)NC2CCC(CN3CCC(c4c[nH]c5ccccc45)CC3)CC2)s1 (stereo not given),4.44%

# Target: Glucose transporter (Leishmania mexicana) (UniProt O61059)
# Assay: ST_JUDE_LEISH: Cytotoxicity at 2uM final concentration against transgenic Leishmania Mexicana promastigotes LmGT2 that are glucose transport deficient and complemented with the L. Mexicana glucose transporter 2. Activity is measured by DNA content using SYBR green in vitro
# Assay type: functional
row,SMILES,inhibition
1,O=C(NCC(=O)N1CCC[C@H]1C(=O)O)[C@@H](Cc1ccccc1)NC(=O)[C@@H]1CCCN1C(=O)CCCc1ccc(O)cc1,-1.68%
2,O=C(/C=C/c1ccc(Cl)c(Cl)c1)N1CCC(CN2CCC(c3c[nH]c4ccccc34)C(O)C2)CC1 (stereo not given),0.72%
3,O=C(C=Cc1ccccc1Br)NC1CCC(CN2CCC(c3c[nH]c4ccccc34)CC2)CC1 (stereo not given),0.32% and 2.12%
4,Cc1ccc(CC(C)NCC(O)c2cccc(C(F)(F)F)c2)cc1F (stereo not given),5.67%
5,COc1ccc(CCNCc2ccc3nc(N)c(C)cc3c2)cc1,3.68%
6,CNCCN(C)C(=O)Oc1c(Br)c(C)nc(C)c1-c1ccc(Oc2ccc(OC(F)(F)F)cc2)cc1,5.59%
7,Cc1ccc(C(=O)Nc2ccnc(N(C)C3CCN(Cc4cccc(O)c4)CC3)c2)cn1,1.3%
8,COc1ccc(CC(C)NCC(O)c2cccc(Cl)c2F)cc1 (stereo not given),0.32%
9,Cc1cc(N(C)C2CCN(C)CC2)nc(Nc2ccc(Cl)cc2)n1,-0.95%
10,O=C(/C=C/c1ccsc1)NC1CCC(CN2CCC(c3c[nH]c4ccccc34)CC2)CC1 (stereo not given),-0.88%
11,CC[C@H]1CN2CC[C@H]1C[C@H]2[C@H](O)c1cc(/C=C/c2ccccc2)nc2ccc(OC)cc12,-0.2%
12,COc1ccc2[nH]cc(C3=CCN(Cc4ccccc4)CC3)c2c1,2.21%
13,N#Cc1c(Cl)cccc1Oc1ccc(S(=O)(=O)NC2CCC(CN3CCC(c4c[nH]c5ccccc45)CC3)CC2)cc1 (stereo not given),0.19% and -0.57%
14,C[C@@H](CC1CCCCC1)NCc1ccccc1O,3.31%
15,CC[C@H]1CN2CC[C@H]1C[C@H]2[C@H](O)c1cc(/C=C/c2ccc(F)cc2)nc2ccc(OC)cc12,2.03%
16,COc1ccc2[nH]cc(C3=CCN(CC4CC4C(=O)c4ccccc4)CC3)c2n1 (stereo not given),11.3%
17,CC[C@H]1CN2CC[C@@H]1C[C@H]2[C@H](O)c1cc(-c2ccc(F)cc2)nc2ccc(O)cc12,-0.19%
18,COC(=O)c1ccc(CC(C)NCC(O)c2ccc3ccc4ccccc4c3c2)cc1 (stereo not given),3.14%
19,c1ccc2c(NCCCCCCCCCNc3c4ccccc4nc4ccccc34)c3ccccc3nc2c1,2.42%
20,CC[C@H]1CN2CC[C@@H]1C[C@H]2[C@H](O)c1cc(N2CCC(c3ccccc3)CC2)nc2ccc(OC)cc12,2.67%

row,SMILES,inhibition
1,O=C(COc1ccc(Cl)cc1)N1CCC(CN2CCC(c3c[nH]c4ccccc34)CC2)CC1,-4.27%
2,COc1ccc2nc(-c3ccc(F)cc3)cc([C@@H](O)[C@@H]3C[C@@H]4CCN3CC4C=NO)c2c1 (stereo not given in full),3.7%
3,CS(=O)(=O)Nc1ccc2[nH]cc(C3CC4CCC(C3)N4CC3CCC(NC(=O)/C=C/c4ccc(Cl)c(Cl)c4)CC3)c2c1 (stereo not given),5.09%
4,CC[C@H]1CN2CC[C@H]1C[C@H]2[C@H](O)c1cc(N2CCC3CCCCC3C2)nc2ccc(OC)cc12 (stereo not given in full),3.38%
5,CC1=C(C(=O)NC2CCC(CN3CCC(c4c[nH]c5ccccc45)CC3)CC2)Cc2ccccc21 (stereo not given),-4.68% and 10.4%
6,COCCNCc1cccc(-c2ccc(CN(C(=O)NC3CCCCC3)C3CCN(Cc4ccccc4)CC3)cc2)c1,2.09%
7,CCC(C)CN1CCC(N(C)c2cc(NC(=O)c3ccc(F)cc3)ccn2)CC1 (stereo not given),2.38%
8,CC[C@H]1CN2CC[C@H]1C[C@@H]2[C@H](O)c1ccnc2ccc(O)cc12,0.24%
9,CC[C@H]1CN2CC[C@H]1C[C@H]2[C@H](O)c1ccnc2ccc(OC)cc12,0.32%
10,CCCCCCc1cc(O)c2c3c(c(=O)oc2c1)CCN(C)C3,6.76%
11,CC[C@H]1CN2CC[C@H]1C[C@H]2[C@H](O)c1cc(N2CCCC2)nc2ccc(OC)cc12,0.03%
12,CC(=O)C1(c2ccccc2)CCN(CCC2(c3ccc(Cl)c(Cl)c3)CN(C(=O)C3CCCC3)CCO2)CC1 (stereo not given),0.75%
13,O=C1Nc2cccc3c2C1(CCCCN1CC=C(c2c[nH]c4ncccc24)CC1)CCC3 (stereo not given),3.96%
14,CC(C)(C)c1cc(/C=C/C(=O)NC2CCC(CN3CCC(c4c[nH]c5ccccc45)CC3)CC2)cc(C(C)(C)C)c1O (stereo not given),-0.51% and 1.19%
15,CC(C)CNCc1cccc(-c2ccc(CN(C(=O)Nc3ccccc3)C3CCN(Cc4ccccc4)CC3)cc2)c1,2.04%
16,Cc1ccc(CC(C)NCC(O)c2cccc(Br)c2)cc1 (stereo not given),1.21%
17,CNCCN(C)C(=O)Oc1c(Cl)c(C)nc(C)c1-c1ccc(Oc2ccc(OC(F)(F)F)cc2)cc1,4.28%
18,CC(=O)C1(c2ccccc2)CCN(CCC2(c3ccc(Cl)c(Cl)c3)CN(C(=O)Nc3cc(F)cc(F)c3)CCO2)CC1 (stereo not given),-0.62%
19,O=C(/C=C/c1ccc(Cl)c(Cl)c1)N1CCC(CN2CCC(c3cn(CC(=O)N4CCCCC4)c4ccccc34)CC2)CC1,-2.07%
20,Cn1nc(C(F)(F)F)cc1-c1ccc(C(=O)NC2CCC(CN3CCC(c4c[nH]c5ccccc45)CC3)CC2)s1 (stereo not given),2.24%
